High-throughput results deposited in PubChem by The Scripps Research Institute Molecular Screening Center.
Shown are actives, neighbours in structure and some others; about 4.6% of the full set was active somewhere.
ssDAF12 agonist: S. stercoralis DAF-12 activation, primary screen | HEK293 ssDAF-12/GRIP1 lit1-tk-luc reporter, luminescence; % of 3 µM dafachronic acid response | activation, % at 6.8 µM | actives 1% (n = 370,000);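 active = activation above the mean over all tested compounds plus 3 SD, cut at about 0.9% in these data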;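 also: 0% = DMSO-only wells and 100% = 3 µM delta7-dafachronic acid wells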
Wee1 degr inh: blocks degradation of human Wee1 kinase; P30291; HeLa Luc-Wee1K328M stability, luciferase luminescence; 100% = proteasome inhibitor MG132 effect; reporter increase, % at 5 µM; actives 1.2% (n = 220,000);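 active = activation above the mean of all tested compounds plus 3 SD, set per screening run, cut at about 8.8% in these data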;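 also: cells exposed to compound for 20 h before luminescence read; 0% = DMSO alone and 100% = MG132 at 30 µM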
DAX1 inh-1: inhibits human nuclear receptor DAX1; actives 0.99% (n = 340,000); AID 504766; HEK293 Gal4-DAX1 luciferase reporter, luminescence; inhibition, % at 6.75 µM;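 active = inhibition above the mean over all tested compounds plus 3 SD, cut at about 4.2% in these data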;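 also: 0% = DAX1-transfected cells with DMSO and 100% = empty-vector control cells with DMSO; inhibition shows as a rise in luminescence from relieved DAX1 repression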
Target sequence (P51843 207-470 limits assumed): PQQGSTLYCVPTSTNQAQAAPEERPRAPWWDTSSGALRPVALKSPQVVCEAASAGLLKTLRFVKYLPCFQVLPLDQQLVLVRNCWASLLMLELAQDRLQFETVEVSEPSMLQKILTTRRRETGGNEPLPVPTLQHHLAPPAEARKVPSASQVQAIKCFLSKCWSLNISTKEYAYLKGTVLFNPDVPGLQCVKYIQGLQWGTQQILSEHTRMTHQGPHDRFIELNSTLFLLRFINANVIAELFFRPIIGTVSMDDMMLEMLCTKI
DAX1 inh-2: DAX1 (NR0B1) inhibition, primary screen; inhibition, % at 6.8 µM; AID 652010; actives 1.1% (n = 370,000); HEK293T StAR-luciferase reporter, SF-1/DAX-1 repression relief;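 active = inhibition above the mean over all tested compounds plus 3 SD, cut at about 3.6% in these data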;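 also: 0% = DAX-1 cells with DMSO and 100% = cells lacking DAX-1 with DMSO; higher inhibition means more luminescence from relief of DAX-1 repression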
hgDAF12 agonist: hgDAF-12 agonism, primary luciferase screen. HEK293 GAL4-hgDAF12 UAS-luciferase reporter, agonist luminescence; normalized to butyrate control. activation, % at 6.8 µM. actives 1.8% (n = 370,000). AID 687014;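 active = activation above a cutoff set at the mean of all screened compounds plus 3 SD, cut at about 10% in these data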;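 also: 0% = DMSO wells and 100% = sodium butyrate wells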
hcDAF12 agonist: activates DAF-12 receptor from parasite H. contortus; AID 652067; actives 1.4% (n = 370,000); HEK293 hcDAF-12 lit1-tk-luc reporter, luminescence; 0% DMSO, 100% Δ7-dafachronic acid; activation, % at 6.8 µM;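 active = activation above the mean of all tested compounds plus 3 SD, cut at about 5.5% in these data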;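 also: 100% = response to 3 µM Δ7-dafachronic acid high control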
Numbers without * were called inactive; x = no result given.

SMILES | ssDAF12 agonist | Wee1 degr inh | DAX1 inh-1 | DAX1 inh-2 | hgDAF12 agonist | hcDAF12 agonist
COc1cc(NC(=O)CC(C)C)ccc1NC(=O)c1ccco1 | -1.0 | 0.3 | 4.4* | 2.3 | 4.6 | 0.4
O=C(NNC(=O)c1ccc(NC(=O)C2CC2)cc1)c1ccc(F)cc1 | -1.5 | x | 0.8 | 1.9 | 2.5 | -0.5
COCCn1c(C)cc(C(=O)COC(=O)c2ccccc2Br)c1C | -3.9 | -2.6 | -6.2 | -4.6 | -17.9 | -7.0
COc1ccc(-n2ncc3c(N4CCN(Cc5ccccc5)CC4)ncnc32)cc1 | -2.6 | 0.1 | 0.6 | -2.8 | 1.6 | -3.3
O=C(CSc1ncnc2c1cnn2-c1ccccc1)Nc1ccccc1 | -0.9 | -0.2 | -0.9 | 0.6 | 1.0 | 1.1
Cc1nc(N2CCOCC2)nc(N2CCCCC2C)c1[N+](=O)[O-] (centres undefined) | -0.8 | 1.2 | 5.5* | -0.4 | -1.6 | -0.2
COc1ccccc1NC(=O)OC[C@@H]1CSCCS(=O)(=O)N1 | 0.3 | x | x | 0.1 | 1.5 | 1.9
CCCOc1ccc(-c2nnc(-c3ccco3)o2)cc1 | 0.0 | -1.6 | -3.0 | 3.7* | 11.1* | 4.5
CC(=O)c1ccc2noc(-c3ccc(C)cc3)c2c1 | -1.2 | -0.1 | -0.6 | 0.3 | 3.5 | 0.0
Cc1ccc(-c2noc(-c3ccccc3C(=O)N3CCN(C)CC3)n2)cc1 | -0.2 | -0.1 | 0.2 | 1.0 | 4.4 | 6.6*
CCOc1ccc(C2Oc3nc(SC)nnc3-c3ccccc3N2C(C)=O)cc1OC (centres undefined) | -0.7 | -1.8 | 6.0* | 0.0 | -0.8 | -1.8
O=C(COC(=O)c1cccnc1Cl)NCCc1ccc(F)cc1 | -1.4 | x | -1.1 | -0.2 | 2.1 | -1.3
Cc1nn(-c2cccc(Cl)c2)c(Cl)c1/C=N/NC(=O)c1cccs1 | -0.5 | -2.9 | 4.7* | 1.1 | 10.8* | 1.9
NC(=O)c1ccc(Cn2c(C(=O)c3cc(Cl)c(N)c(Cl)c3)c3ccccc3[n+]2[O-])cc1 | 0.3 | x | 1.6 | -0.6 | -0.4 | 2.6
Cc1c(C)c2c(OCC(=O)NCc3cccnc3)cc3c(c2oc1=O)CCC(C)(C)O3 | -0.6 | x | -0.8 | -0.4 | 2.3 | -0.4
CCCn1c(-c2ccc[nH]c2=O)nc2cc(C)c(C)cc21 | 1.1* | 2.1 | 4.4* | 2.7 | 8.1 | 3.4
COc1cccc(NC(=O)C(C)OC(=O)c2n[nH]c3ccccc23)c1 (centres undefined) | 0.3 | x | 0.2 | -0.8 | 11.1* | 1.1
Cc1cccc(C)c1NC(=O)C(c1ccncc1)n1c(=O)c(-c2cc3ccccc3[nH]2)nc2ccccc21 (centres undefined) | 1.0* | x | x | 2.5 | 10.6* | 6.4*
O=C(CSc1nnc(NC(=O)c2ccccc2)s1)NCc1ccco1 | 0.1 | x | 1.6 | 3.1 | 6.5 | 2.2
COc1ccc(-c2cc3nc(CCl)[nH]c(=O)c3s2)cc1 | 0.2 | x | -2.4 | 2.8 | 12.1* | 5.9*
COC(=O)[C@H](CCSC)NC(=O)Cn1cnc(C(=O)Nc2ccc(C)c(C)c2)n1 | -0.5 | x | 1.8 | 2.7 | 10.8* | 5.7*
Cc1ccc(C(=O)NCC(=O)Nc2ccc(Cl)cc2)s1 | -1.0 | x | 0.7 | -0.6 | 0.1 | 0.1
O=C1c2ccccc2C(=O)C1Cc1cccc2ccccc12 | 0.9* | 1.1 | -0.9 | 0.8 | 3.0 | 4.1
COc1ccc(C(=O)OCCCN(C)C2CN(Cc3cn(Cc4ccccc4Cl)nn3)S(=O)(=O)C2)cc1OC (centres undefined) | -1.5 | x | x | -2.1 | -3.2 | -2.1
Cc1cc2ncc(-c3ccc(Cl)cc3)c(N)n2n1 | -0.3 | 4.3 | 0.8 | 4.0* | 7.6 | 0.3
O=C(O)c1ccc(-n2c(-c3cc(-c4ccco4)[nH]n3)n[nH]c2=S)cc1 | -1.0 | 2.3 | -0.6 | -0.1 | -0.3 | -1.1
O=C(O)c1ccc(-n2c(-c3ccccc3)n[nH]c2=S)cc1 | -0.7 | -1.2 | 0.4 | 0.6 | 0.6 | 0.9
C/C(=N\Nc1ccccn1)c1cccs1 | -0.4 | 6.0 | 2.6 | 3.9* | 10.3 | 2.9
Cc1ccc(/C=N\NC(=O)CN2CCN(S(=O)(=O)c3ccc(Br)cc3)CC2)s1 | -1.8 | x | x | -0.8 | -1.6 | -1.5
C/C(=N\NC(=O)c1ccc(F)cc1)c1ccc(NC(=O)Cc2ccccc2)cc1 | -0.6 | x | 0.8 | 4.1* | 7.4 | 3.2
